# Measurements as given in the supplement of paper PMC10338343.
# ± gives the standard deviation.
# Columns and labels:
# [1] = test system: MILI (PIWIL2) piRISC loaded with L1MC piRNA (26 nt); experiment: pre-steady-state target cleavage rate (min^-1); guide: L1MC piRNA 5'p-UAACUAAAUACUAUGCAAGCUGUAGG; higher = faster piRNA-guided slicing of the target
# In short: (§1)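 Sequencing of uncleaved targets, normalised to depth and to weakly complementary targets, was the readout of this Cleave-'n-Seq assay. A transcribed, DNA-blocked target RNA library (0.1 nM) was mixed with 1 nM active affinity-purified piRISC carrying one synthetic guide, with or without 500 nM GTSF1 partner protein, in HEPES–potassium acetate buffer at 33 °C for 0–8 or 0–960 min. Three trials were pooled, k3 was capped at 0.0001 min^-1, and a burst-and-steady-state fit gave the pre-steady-state cleavage rate.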
# [2] = test system: EfPiwi piRISC loaded with L1MC piRNA (26 nt); experiment: pre-steady-state target cleavage rate (min^-1); auxiliary factor: 500 nM Ephydatia muelleri Gtsf1; guide: L1MC piRNA 5'p-UAACUAAAUACUAUGCAAGCUGUAGG; MIWI and MILI are mouse PIWI proteins and EfPiwi is from a freshwater sponge; tags in brackets are library labels; higher = faster piRNA-guided slicing of the target
# In short: as §1
# [3] = auxiliary factor: 500 nM mouse GTSF1
# [4] = auxiliary factor: none (no GTSF1)
Sequence,"pre-steady-state target cleavage rate [1, 3]","pre-steady-state target cleavage rate [1, 4]",pre-steady-state target cleavage rate [2]
UCCUGGAACGCUUGCAUAGUAUUUAGUUA,0.239 ± 0.015,0.00644 ± 0.0019,0.0259 ± 0.0076
UCCUGGAUCAGCUUGCAUAGUAUGUUAGUUA,0.199 ± 0.017,0.00633 ± 0.0025,0.031 ± 0.0087
UCCUGGUACAGCUUUGCAUAGUAUUUAGUUA,0.185 ± 0.018,0.0164 ± 0.0048,0.00974 ± 0.0035
UCCUGGAUCAGCUUGCAUAGCAUUUAGUUA,0.08 ± 0.012,0.00359 ± 0.0025,0.00774 ± 0.0021
UCCUCCUAGAGGUUGCAUAGUAUUUAGUUA,0.205 ± 0.011,0.00716 ± 0.0022,0.0153 ± 0.0029
UCCUGCAACAGCUUGCAUAGUAUUUAGUUA,0.398 ± 0.028,0.0107 ± 0.0034,0.0741 ± 0.018
UCCUCCAACAGCUAGCAUAGUAUUUAGUUA,0.25 ± 0.017,0.00537 ± 0.0023,0.00798 ± 0.0027
UCCUGGUGCAGCUUGCAUAGUAUUUAGUUA,0.287 ± 0.017,0.0103 ± 0.0029,0.0864 ± 0.018
UCCUGGAUGUCCUUGCAUAGUAUUUAGUA,0.0747 ± 0.012,0.00356 ± 0.0024,0.00759 ± 0.0039
UCCUGGAUGUGCUUGCAUAGUAGUUUAGUUA,0.0704 ± 0.017,0.00921 ± 0.0027,0.0051 ± 0.0034
UCCUGGAACAGCUUGCAUAGUAAUUUAGUUA,0.14 ± 0.012,0.00593 ± 0.0025,0.00753 ± 0.0023
UCCUCCUACAGCUUGGUAAGUAUUUAGUUA,0.185 ± 0.017,0.00498 ± 0.0018,0.00379 ± 0.0034
UCCUGCUACAGCAUGGAUAGUAUUUAGUUA,0.257 ± 0.021,0.00639 ± 0.0031,0.00804 ± 0.0023
UCCUGCUACAGGUUGCAUAGUAUUAAGUUA,0.208 ± 0.034,0.00616 ± 0.0022,0.00526 ± 0.0024
UCCUGCUACUGCUUGGAUAGUAUUUAGUUA,0.221 ± 0.016,0.00763 ± 0.0018,0.0111 ± 0.0029
UCCUGGUACAGUUUGCAUAGUAUUUAGUUA,0.254 ± 0.02,0.0161 ± 0.005,0.00421 ± 0.0025
UCCUCCUACAGCAUGCUUAGUAUUUAGUUA,0.206 ± 0.015,0.00645 ± 0.0024,0.0116 ± 0.0032
UCCUGGAUCAGACUUGCAUAGUAUUUAGUUA,0.254 ± 0.015,0.00843 ± 0.0023,0.0293 ± 0.009
